Compound activity as filed in PubChem BioAssay.
WRN helicase inh – blocks human WRN helicase. hit rate 0.46% among 360,000. WRN helicase unwinding, fluorescent forked duplex, kinetic. Q14191. Potency, µM (top dose mostly 114 µM), most hits filed as inhibitors. AID 651768; further: nearly all actives have a fitted effect of over 55% in size
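Primary qHTS, 1536-well format. 20 nM WRN + compound, 15 min RT; start with 100 nM forked fluorophore/quencher duplex, 2 mM ATP (final); kinetic read ex 525/em 598 nm.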
FEN1 inhibitor – blocks human flap endonuclease 1 | Recombinant FEN1 flap cleavage, fluorescence, 15 min | Potency, µM (top dose mostly 114 µM), usual class: inhibitors | hit rate 0.35% among 390,000 | AID 588795; further: nearly all actives have a fitted effect of over 65% in size
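Steps: FEN1 (10 nM) dispensed; compound added by pin tool; 15 min at room temperature; substrate added to 50 nM final; reads at 0 min and 15 min; data normalized and fitted (four-parameter Hill).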
Pol iota inh – inhibitors of human DNA polymerase iota | Q9UNA4 | Potency, µM (series often up to 115 µM), usual class: inhibitors | AID 588590 | Pol iota fluorescent replication assay, 10 min | hit rate 1% among 390,000
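Fluorescent replication assay read twice, at 0 min and 10 min after adding 50 nM (final) substrate. Enzyme (10 nM) and compounds were first incubated 15 min at room temperature; enzyme-free buffer wells were negative controls.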
POLB inh – DNA polymerase beta (human) inhibition; hit rate 1.3% among 340,000; AID 485314; Pol beta primer extension/strand displacement, fluorescence kinetic; Potency, µM (top dose mostly 114 µM), most hits filed as inhibitors; P06746
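Pol beta (10 nM) and compounds were preincubated 15 min at room temperature, then 50 nM substrate (final) started primer extension/strand displacement. Reads were taken at 0 and 10 min; concentration-response data were fitted to a four-parameter Hill equation.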
Pol eta inh-1 – inhibitors of human DNA polymerase eta; Q9Y253; recombinant Pol eta, fluorescent DNA replication assay; Potency, µM (doses to about 114 µM), usual class: inhibitors; hit rate 1.2% among 390,000; AID 588591
Target sequence (Q9Y253 whole entry, looked up): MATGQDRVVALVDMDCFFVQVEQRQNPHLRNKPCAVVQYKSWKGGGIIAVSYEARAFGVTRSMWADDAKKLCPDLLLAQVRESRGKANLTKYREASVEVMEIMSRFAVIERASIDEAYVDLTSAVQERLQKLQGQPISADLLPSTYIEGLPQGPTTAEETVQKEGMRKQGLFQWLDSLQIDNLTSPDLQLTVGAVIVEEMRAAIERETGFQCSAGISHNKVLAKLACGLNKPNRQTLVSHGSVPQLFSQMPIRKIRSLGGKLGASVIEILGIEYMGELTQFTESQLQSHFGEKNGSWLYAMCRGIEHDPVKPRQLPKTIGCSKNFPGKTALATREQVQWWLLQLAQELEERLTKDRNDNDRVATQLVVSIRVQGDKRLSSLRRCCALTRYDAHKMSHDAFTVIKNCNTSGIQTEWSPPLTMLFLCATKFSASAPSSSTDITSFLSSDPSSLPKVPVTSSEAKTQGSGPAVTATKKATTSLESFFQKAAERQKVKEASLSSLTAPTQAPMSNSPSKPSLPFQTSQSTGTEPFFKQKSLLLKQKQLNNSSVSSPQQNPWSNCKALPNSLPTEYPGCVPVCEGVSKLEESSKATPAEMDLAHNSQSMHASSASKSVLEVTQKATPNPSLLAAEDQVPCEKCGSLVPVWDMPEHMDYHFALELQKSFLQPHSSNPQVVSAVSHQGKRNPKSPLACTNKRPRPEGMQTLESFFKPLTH
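Fluorescent replication assay: 50 nM final substrate added after a 15 min room-temperature compound preincubation with 10 nM enzyme. Signal taken at 0 min and again at 10 min.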
Pol kappa inh-1 – blocks human DNA polymerase kappa activity. Potency, µM (top dose mostly 107 µM), actives largely listed as inhibitors. purified Pol kappa, fluorescent DNA synthesis assay, 10 min. hit rate 0.53% among 400,000
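First, compounds were pin-transferred onto 10 nM Pol kappa. After 15 min at room temperature, substrate was added to 50 nM final. Fluorescence was then measured kinetically at 0 and 10 min.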
GALK confirm – confirmation of human galactokinase (GALK) inhibitors. shares compounds with Pol eta inh-1. hit rate 70% among 150. Potency, µM (highest dose often 115 µM), usual class: inhibitors. purified GALK, Kinase-Glo ATP depletion luminescence
Redox cycling – redox cycling activity in phenol red-HRP assay; Phenol red-HRP H2O2 redox cycling, absorbance 600 nm; shares compounds with Pol eta inh-1; Potency, µM (top dose mostly 115 µM), usual class: inhibitors; hit rate 40% among 150; AID 2035
HEK293 viability – HEK-293 cytotoxicity, GALK inhibitor secondary. hit rate 10% among 170. AID 2547. Potency, µM (doses to about 46.1 µM), hits mostly inhibitors. HEK-293 viability, ATP luminescence (CellTiter-Glo), 24/48 h. shares compounds with Pol eta inh-1
Pol kappa inh-2 – Pol kappa (human) inhibition, cherry-pick confirmation. hit rate 76% among 920. Potency, µM, actives largely listed as inhibitors. shares compounds with Pol eta inh-1. AID 720501. purified Pol-kappa, fluorescent strand-displacement substrate
Pol eta inh-2 – Pol eta (human) inhibition, cherry-pick confirmation | Potency, µM, usual class: inhibitors | shares compounds with Pol eta inh-1 | Pol eta primer extension, TAMRA/BHQ fluorescence, 10 min | hit rate 64% among 2,600
Numbers stand for hits; . = inactive; ? = inconclusive; / = no result given; [ ] = remark or other dose. An excerpt weighted towards active compounds, which were near 2.4% of everything screened. The call rests on the fitted dose curve; in most records, active means well fitted curve in the direction sought with a large enough effect; inconclusive means small, poorly fitted or top-dose-only effect, or another doubt; inactive means no such curve, though single readings can be large; an effect the other way counts as inactive or inconclusive.

SMILES | WRN helicase inh | FEN1 inhibitor | Pol iota inh | POLB inh | Pol eta inh-1 | Pol kappa inh-1 | Pol eta inh-2 | others
C=CCc1cccc2cc(C(=O)O)c(=O)oc12 | . | . | . | . | . | . | /
CC1=C(C(=O)O)N2C(=O)C(NC(=O)c3nn(C)c(C)c3Cl)C2SC1 (centres undefined) | . | . | ? | . | 31.6µM | . | 47.8 | Pol kappa inh-2=42.3
O=C1NC(=S)N/C1=C/c1cc2c(cc1[N+](=O)[O-])OCO2 | . | . | . | . | ? | ? | 85
CCOC1=C/C(=C/c2c(N)n3nc(-c4ccccc4)sc3nc2=O)C=CC1=O | ? | . | ? | 35µM | 28µM | ? | ?
COc1ccc(C(=O)Oc2ccc(C(c3c(C)[nH][nH]c3=O)c3c(C)[nH][nH]c3=O)cc2)cc1 | / | . | ? | . | . | . | /
Cc1ccc(/C=N/Nc2ccc(C(=O)O)cc2)s1 | . | . | ? | ? | 40µM | . | 48 | Pol kappa inh-2=?
O=C(O)CCc1nnc(SCC(=O)Nc2ccc(Cl)c(C(F)(F)F)c2)[nH]c1=O | . | . | . | . | . | . | / | GALK confirm=?;Redox cycling=.;HEK293 viability=.
O=C(C=Cc1ccccc1)c1cc(Br)ccc1O | . | . | . | / | . | . | /
CCS(=O)(=O)N1Cc2ccccc2CC1C(=O)Nc1ncc(C)s1 (centres undefined) | . | . | . | . | . | . | /
COc1cc(C(CC(=O)N2CCCC2)c2c(OC)cc(OC)c3c(-c4ccccc4)cc(=O)oc23)cc(OC)c1OC (centres undefined) | .[11.6 µM] | . | ? | 45µM | 40µM | ? | ?
CC1(C)CC(=O)C2=C(C1)NC(Nc1nc3ccccc3o1)=NC2c1cccc(F)c1 (centres undefined) | / | . | . | / | / | . | / | HEK293 viability=.
COc1ccc(/C=C2\SC(=S)N(C(Cc3ccccc3)C(=O)O)C2=O)cc1 (centres undefined) | ? | . | . | . | . | . | /
Cc1ccccc1-c1n[nH]c(=S)n1/N=C/C=C/c1ccco1 | ? | 16µM | 7.9µM | . | 22µM | 18µM | 76
Cc1cc(C)cc(-n2nnc(-c3nsc(NC(=O)c4ccccc4Cl)n3)c2C)c1 | / | . | ? | 7.9µM | ? | . | / | Pol kappa inh-2=?
O=C(Cc1ccccc1Nc1c(Cl)cccc1Cl)OCO/N=[N+](\[O-])N1CCCC1 | / | . | ? | / | / | . | /
COc1ccc2nc(SCC(=O)Nc3ccc(S(=O)(=O)N4CCCC4)cc3)c(C#N)cc2c1 | . | . | . | . | . | . | /
CC1=N/C(=C/c2ccco2)C(=O)O1 | .[11.6 µM] | . | ? | 10µM | 10µM | 50.1µM | 30.1
Nc1ccccc1C(=O)NCc1ccco1 | . | . | . | . | . | . | /
COc1cccc(N2CCN(c3ncc4c(n3)CCN(Cc3ccc(Br)cc3)C4)CC2)c1 | / | . | . | . | . | . | /
Oc1ccccc1-c1cc(-c2ccco2)[nH]n1 | . | . | ? | . | . | . | /
CCOc1ccc(CC(=O)Nc2c(C(=O)Nc3ccc(OC)cc3OC)oc3ccccc23)cc1 | / | . | . | . | . | . | /
COc1cc2c(cc1OC)C1O[C@](c3ccsc3)(C2)OC2=C1C(=O)OC1(CCCCC1)C2 | / | / | / | .[22.9 µM] | / | / | /
CC1=Nc2ccccc2/C1=C/c1c(N)n2c(S(=O)(=O)C(C)C)nsc2nc1=O | ? | . | . | . | ? | . | /
CC(/C=N/n1c(-c2ccncc2)n[nH]c1=S)=C\c1ccco1 | ? | ? | 20µM | . | ? | 50.1µM | ?
CCCCNc1cc(N2CCN(C3CCCCC3)CC2)c2noc3c2c1C(=O)c1ccccc1-3 | / | . | . | . | . | . | /
SMILES | WRN helicase inh | FEN1 inhibitor | Pol iota inh | POLB inh | Pol eta inh-1 | Pol kappa inh-1 | Pol eta inh-2 | others
Cc1ccc(S(=O)(=O)NN2C(=O)/C(=C/c3ccc(F)cc3)SC2=S)cc1 | ? | . | . | . | ? | . | /
CC[C@@H](C)[C@@H](CO[C@@H](Cc1ccccc1)C(=O)N[C@@H](CCS(C)(=O)=O)C(=O)OC(C)C)NC[C@@H](N)CS | / | / | / | / | / | . | /
Cc1c(C(=O)OCC(=O)NCC2CCCO2)cccc1[N+](=O)[O-] (centres undefined) | . | . | . | . | . | . | /
COc1ccc(NC(=O)N2CC[C@@]3(CCCN(C(=O)c4csnn4)C3)C2)cc1 | / | / | / | / | / | . | /
O=C(NC1CCCCC1)c1sc(=S)n2c1[nH]c(=O)c1ccccc12 | 50µM | ? | . | 18µM | 25µM | . | / | Pol kappa inh-2=?
CC(/C=C1\SC(=S)N(NC(=O)c2ccc(C)cc2)C1=O)=C\c1ccccc1 | . | . | . | . | . | . | /
Cc1occc1C(=O)NCc1ccc2c(c1)OCO2 | . | . | . | . | ? | . | /
CC1CCN(S(=O)(=O)c2ccc3c(c2)C(Cl)(Cl)C(=O)N3)CC1 | .[11.6 µM] | / | / | / | 32µM | / | ?
CN1/C(=C/c2cccc[n+]2CCO)Sc2ccccc21 | . | . | . | ? | . | . | /
CCCCC1=CC2=CC(=O)C(C)(OC(=O)CC)C(=O)C2=CN1Cc1ccc(OC)cc1 (centres undefined) | . | . | . | . | . | . | /
COC(=O)c1cc(C(=O)OC)cc(-n2c(C)cc(C(=O)COC(=O)CNS(=O)(=O)c3ccc(C)cc3)c2C)c1 | . | . | ? | . | 22.4µM | . | ?
COc1cc(/C=C2/C(=N)N3C(=NC2=O)SN=C3S(=O)(=O)C(C)C)ccc1OS(=O)(=O)c1ccccc1 | / | / | / | ? | / | / | / | GALK confirm=?;Redox cycling=.;HEK293 viability=.
COc1ccc2c(c1)C(=O)[C@H](O)[C@@H](c1ccc(OC)c(Br)c1)O2 | . | . | . | . | . | . | /
CCOc1cc(/C=C2\CCCC(C(=O)C(F)(F)F)=C2O)ccc1O | . | ? | . | 50.1µM | ? | . | / | Pol kappa inh-2=75.2
Cc1ccccc1NC1=C/C(=N\S(=O)(=O)c2ccc(C(=O)O)cc2)c2ccccc2C1=O | . | 50.1µM | 0.891µM | 35.5µM | 5.01µM | . | / | GALK confirm=8.41µM;Redox cycling=5.3µM;HEK293 viability=25µM
COC(=O)/C=C1\SC(=Nc2ccccc2)NC1=O | . | . | . | . | . | . | /
CC(C)(C)C(=O)Nc1ccc2c(c1)C(=O)C(=O)c1ccccc1-2 | / | ? | 1.4µM | / | / | . | / | HEK293 viability=5.6µM
Cn1c2ccccc2c(=O)n2c(=O)c3ccccc3cc12 | / | / | / | . | / | / | / | GALK confirm=10.6µM;Redox cycling=9.43µM;HEK293 viability=.
